Assay results reported in PubChem BioAssay AID1981 (Southern Research Specialized Biocontainment Screening …, 2009).
The whole screen tested about 2,200 compounds, of which about 480 (22%) were called active. These entries were drawn from the full list. Results with a measured potency or affinity are listed apart. Unmarked numbers belong to inactive results. The rule behind the calls is not given here.

Assay: S. Typhimurium GFP fluorescence modified counterscreen for PhoP regulon inhibitor project dose response (AID 1981);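 note: 0% = induced DMSO wells and 100% = uninduced wells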
Conditions: 4 h; series mostly up to 150 µM; inhibition: at the top concentration

SMILES	inhibition
CCN(C(=O)COc1cc(=O)n(CC)c2ccccc12)c1cccc(Cl)c1	3.2%
CCN(CC)S(=O)(=O)c1ccc2c(c1)nc(SCC(=O)N1CCOCC1)n2-c1ccccc1OC	1.44%
O=c1ccc2ccc(Oc3ccc([N+](=O)[O-])cc3[N+](=O)[O-])cc2o1	12.6%
O=C(CCN1CCc2ccccc2C1)Nc1ccccc1F	-10.2%
CCCc1nc2c(o1)CC(CC(C)SCC)CC2=O (configuration not stated)	-6.99%
COc1ccc(S(=O)(=O)Nc2ccc(F)c(F)c2)cc1Cl	4.83%
S=C(NCc1cccnc1)Nc1ccc(Cl)c(Cl)c1	8.92%
CCc1cccc(C)c1NC(=S)NCc1cccn1C	-0.7%
COC(=O)C1=C(CSc2nc3ccccc3o2)NC(=O)NC1c1cc(C)ccc1C (configuration not stated)	13.2%
CCn1c(SCc2nc3scc(-c4ccccc4)c3c(=O)[nH]2)nnc1-c1cccs1	18.2%
COc1ccc2c(c1)OC1=C(C(=O)CCC1)C2C1=C(O)CCCC1=O (configuration not stated)	7.41%
CC(=O)Nc1cccc(-c2csc(Nc3ccccn3)n2)c1	-1%
O=C(NNc1nc(-c2ccccc2)cs1)c1ccccc1	-3.2%
c1ccc(CN2CCN(c3nc(-c4ccccc4)nc(-n4ccnc4)n3)CC2)cc1	-2.93%
C#CCOc1ccc(/C=N/O)cc1Cl	-3.25%
Cc1ccc(-c2csc(=S)n2CC(=O)OCC(=O)NCc2ccco2)cc1	-8.25%
N#Cc1ccc(C(c2nnnn2CCc2ccccc2)N2CCCCCC2)cc1 (configuration not stated)	-15.7%
Cc1ccc(S(=O)(=O)NNC(=O)c2ccc(O)cc2)cc1	1.15%
CC1(C)SC(=S)N(NC(=O)Nc2ccccc2)C1N(O)C(=O)Nc1ccccc1 (configuration not stated)	7.41%
O=C(CCN1CCCCC1)NCC1OCCc2ccccc21 (configuration not stated)	-20.4%
S=C(Nc1cccc(Cl)c1)Nc1cccc2cnccc12	-24.1%
CCc1nc2cc(Cl)c(Cl)cc2[nH]1	12%
Cc1cccc(N2CCN(CC(=O)Nc3nccs3)CC2)c1C	-2.79%

SMILES	inhibition
CCCOC(=O)Oc1ccc2c(=O)c(Oc3cc(C)cc(C)c3)coc2c1	-16.2%
COC(=O)c1ccccc1Oc1cnc2ccccc2n1	3.05%
CCOC(=O)c1c(/N=C/c2ccc(O)cc2O)sc2c1CCC2	-1.93%
Cc1cccc(Nc2ncccc2C(=O)NCc2cccs2)c1C	-4.09%
Cc1ccccc1NC(=O)c1sc2nc3c(c(-c4ccco4)c2c1N)CCC3	-2.93%
O=C(Nc1nc2cc3c(cc2s1)OCO3)C1=COCCO1	-14.7%
COc1ccc(/C=C/C(=O)NC(=S)NNC(=O)c2cnccn2)cc1	6.18%
N#Cc1c(NC(=O)c2cnccn2)sc2c1CCCC2	-12.6%
COc1ccc(N2CCN(C(=O)CN(c3cccc(Br)c3)S(C)(=O)=O)CC2)cc1	0.41%
NC(=O)CCc1c[nH]c2ccccc12	-14%
O=C(Nc1ccc(S(=O)(=O)N2CCCC2)cc1)c1ccc(CN2CCc3ccccc3C2)cc1	2.53%
O=C(CN1CCN(Cc2ccccc2)CC1)c1c[nH]c2ccccc12	-2.5%
O=C(CCCOc1ccccc1)N1CCCc2ccccc21	6.17%
CCc1nc(SCC(=O)N2CCCc3ccccc32)c2oc3ccccc3c2n1	4.7%
Cc1ccc2c(c1)[nH]c1c(N3CCN(Cc4ccccc4)CC3)ncnc12	-14.9%
CC1CC(C)CN(CCCNC(=O)C2CCC(=O)N2C2CCCC2)C1 (configuration not stated)	-16.3%
CCc1ccc(NC(=O)c2noc3c2CCc2ccccc2-3)cc1	-5.12%
CCSc1nnc(NC(=O)Cc2cccc(OC)c2)s1	-15.9%
Nn1c(COc2cccc(Br)c2)nnc1SCC(=O)N1CCc2ccccc2C1	-19.6%
CCCc1cc(=O)oc2cc(OCC(=O)N3CCc4ccccc43)ccc12	-17.5%
O=[N+]([O-])c1cccc(CN(CCO)Cc2ccccc2)c1	2.79%
COCCNC(=O)c1ccccc1NS(=O)(=O)c1ccc(Br)s1	-10.8%
CCOc1ccc(OCc2ccc(C(=O)N3CCc4ccccc4C3)o2)cc1	2.33%

SMILES	inhibition
O=C(OCc1nnc(-c2ccccc2)o1)c1ccc(S(=O)(=O)NCc2ccco2)cc1	-7.31%
COc1ccc(Cl)cc1NC(=O)C(C)OC(=O)c1ccc(NS(=O)(=O)c2ccc3[nH]c(=O)[nH]c3c2)cc1 (configuration not stated)	33.5%
c1ccc2c(c1)CCN(c1ncnc3c1[nH]c1ccccc13)C2	5.41%
O=C(C(=O)N1CCc2ccccc2C1)N1CCc2ccccc2C1	-2.68%
CC(C)(C)c1ccc(C(=O)NC(=S)NCc2cccnc2)cc1	-9.06%
CCn1c2ccccc2c2cc(NC(=O)C(C)Oc3ccccc3)ccc21 (configuration not stated)	-7.23%
O=C(NCc1cn2ccsc2n1)Nc1ccc(Cl)cc1	2.35%
O=Cc1cn(Cc2ccccc2[N+](=O)[O-])c2ccccc12	-16.4%
COCCNC(=O)c1ccc(C(=O)NCCOC)s1	-3.43%
C/C(=C\c1ccco1)C1Nc2cccc3cccc(c23)N1	26.3%
Cc1ccc(C(=O)NCC(=O)NCC(=O)OCC(=O)c2ccc([N+](=O)[O-])cc2)cc1	5.29%
CCCCn1c(-c2ccccc2)nc2c(=O)n(C)c(=O)[nH]c21	0.02%
O=C(Cn1nc(Cl)nc1Cl)c1ccc2c(c1)OCCO2	-23.9%
Cc1ccc2c(c1)C1CN(C)CCC1N2C(=O)COc1ccc(S(=O)(=O)N2CCOCC2)cc1 (configuration not stated)	-9.64%
N#Cc1ccc(CSc2nnc(-c3ccncc3)n2CCc2ccccc2)cc1	-2.17%
O=C(Nc1ccsc1C(=O)NC1CCCCC1)c1ccccc1	-6.29%
O=C(Nc1ccccn1)NC1CCCCC1	-21.8%
COc1ccc(-c2ccc(-c3noc(-c4cccs4)n3)c(OC)n2)cc1	11.8%
CCn1cc(C(C)(C)C)c(C#N)c1NC(C)=O	15.8%
Cc1c(C(c2cccc([N+](=O)[O-])c2O)c2c(C)n(C)n(-c3ccccc3)c2=O)c(=O)n(-c2ccccc2)n1C	1.78%
Cc1[nH]n(-c2ccccc2)c(=O)c1-c1ccc(Cl)cc1	11.1%
O=C(CCNS(=O)(=O)c1cccc2nsnc12)NCc1cccs1	8.47%
CCOC(=O)C1=C(C)NC(SCc2cc(=O)[nH][nH]2)=C(C#N)C1c1cccs1 (configuration not stated)	-1.12%

SMILES	inhibition
COc1ccc(N2C(=O)C3CCCN3C2c2cccc(C)c2)cc1Cl (configuration not stated)	-1.71%
COc1nccnc1NS(=O)(=O)c1ccc(NC(=S)NC(=O)c2cccnc2)cc1	-4.58%
COc1cc(OC)c(C(=O)Nc2ccc(S(=O)(=O)Nc3ncccn3)cc2)cc1OC	-1.93%
Cc1ccn2cc(CSc3ccccc3N)nc2c1	-21.6%
Cc1cccc2cc(C#N)c(N3CCN(C)CC3)nc12	-17.3%
CCOC(=O)N1CCN(C(=O)C(NC(=O)c2ccc(CC)cc2)C(C)C)CC1 (configuration not stated)	-18.7%
COc1c(Cl)cnn(-c2ccc(C)cc2)c1=O	5.85%
O=C(CN1CC(c2ccccc2)CC1=O)N/N=C/c1cc(Br)ccc1O (configuration not stated)	37.5%
O=C(CSCc1ccccc1)N/N=C/c1ccccc1OCc1ccccc1	-1.35%
CC(C)(C)c1ccc(C2CC2C(=O)N/N=C\c2cc3ccccc3nc2Cl)cc1 (configuration not stated)	-2.95%
CC(C)c1ccc(C2NC(=O)NC3=C2CCc2ccccc23)cc1 (configuration not stated)	-9.82%
O=C(NC1CCCCC1)C(c1ccncc1)N(CC1CCCO1)C(=O)C(F)(F)F (configuration not stated)	-3.18%
COc1ccc(Nc2nc(NCc3ccco3)nc(N/N=C/c3ccccc3Cl)n2)cc1	-2.36%
CCOc1ccc(NC(=O)c2ccc(NC(=O)COC(=O)Cc3ccccc3)cc2)cc1	7.61%
Cc1ccc(NC(=S)NC(NC(=O)c2ccco2)C(Cl)(Cl)Cl)cc1 (configuration not stated)	0.18%
O=C(c1ccccc1)c1c2c(cc3sc4ccccc4[n+]13)-c1cccc3cccc-2c13	18%
CN1C(=O)CC(P(=O)(c2ccccc2)c2ccccc2)N(C)C1=O (configuration not stated)	-0.81%
COc1ccc(N2C(=O)CC(Sc3nc(C)c4c(n3)CCCC4)C2=O)cc1 (configuration not stated)	-5.07%
COC(=O)c1cc(C#N)c(Oc2ccc(F)cc2)nc1C	-11.3%
Nc1nc2ccccc2n1/N=C/c1ccc(-c2ccccc2)o1	5.57%
CN(C)CCCN(C(=O)CCc1ccccc1)c1nc2ccc(Cl)cc2s1	-0.98%
c1ccc(C2(CNc3ccccn3)CCCC2)cc1	-0.33%
Cc1ccc(-n2ncc3c(N4CCN(c5ccccc5)CC4)ncnc32)c(C)c1	0.31%

SMILES	inhibition
O=C(CC1SC(=NCc2ccccc2)NC1=O)Nc1ccccc1 (configuration not stated)	-21.5%
Cc1nn(C)c(C)c1S(=O)(=O)N1CCC(C(=O)NC2CCCCC2)CC1	-14.5%
COc1cc(NC(=O)CSc2nnnn2Cc2ccc3c(c2)OCO3)cc(OC)c1	7.32%
Cc1ccc(N)cc1-n1c(C)ccc1C	-4.71%
CC(C)(C)c1ccc(C(=O)Nc2ccc(C=C(C#N)C#N)cc2)cc1	-4.47%
COCCSc1ccccc1C(=O)NCC1CCCO1 (configuration not stated)	0.94%
Cn1c(NCc2cc(Br)ccc2O)nc2ccccc21	-8.36%
O=S(=O)(Nc1ccc2c(c1)nc1n2CCN(Cc2ccccc2)C1)c1ccc(Cl)cc1	4.42%
C=CCn1c(SCc2c(C(=O)OC)sc(N)c2C(=O)OC)nnc1-c1ccc(Cl)cc1	3.35%
CCC(CC)C(=O)NCCc1ccc(OC)cc1	-19.9%
O=C(Cn1cnc2ccccc2c1=O)NCc1ccco1	-7.91%
CC(=O)NCCOc1c(C)cc(S(N)(=O)=O)cc1C	-20.7%
C=CCOc1ccc(CNc2nn[nH]n2)cc1	-9.95%
COC(=O)Cc1c(C)nc2nc(NCc3ccc(Cl)cc3)[nH]n2c1=O	-1.93%
CN(C)C(=O)On1c(-c2ccccc2)nc2ccc(Cl)cc21	-2.41%
CC(C)N(Cc1nc(-c2ccccc2)no1)C(=O)CN(C)S(=O)(=O)c1ccccc1	-24.6%
Cc1ccc(Nc2cc(C)nc3nc(C)nn23)cc1	-1.42%
COc1ccc(Nc2nnc(SCc3cn4c(C)cccc4n3)s2)cc1	14.2%
CCOC(=O)N1CCN(S(=O)(=O)c2ccc(C(=O)NNc3nc4cc(C)cc(C)c4s3)cc2)CC1	37.6%
Cc1ccc(Nc2nc(Cl)nc(N(C)C#N)n2)cc1	-6.75%
